Data as given in PubChem BioAssay (Tox21).
Inconclusive results are not listed. A number with no mark means an inactive call. Active and inactive are the calls of the source. Calls follow the shape of the dose curve; as a rule, active = well fitted activation curve with a large enough effect in the signal ratio in the repeat runs (not every such curve was filed as active); inconclusive = weak or mixed curves; inactive = flat fitted curve, though single readings scatter; the % refers to the signal ratio.

assay: qHTS assay to identify small molecule agonists of the TGF-beta/Smad signaling pathway (AID 1346859); settings: SBE-bla HEK293T, TGF-beta/Smad beta-lactamase reporter, 5 h; series mostly up to 76.8 µM
Source text: U.S. Tox21 Program National Center for Advancing Translational Sciences [NCATS] NIH Chemical Genomics Center [NCGC] U.S. Environmental Protection Agency [EPA] National Institutes of Environmental Health Sciences [NIEHS] National Toxicology Program [NTP] U.S. Food and Drug Administration [FDA] Tox21 Assay Overview: Transforming growth factor beta (TGF-beta) superfamily consists of a large number of structurally related dimeric proteins that act as hormones or local mediators in regulating a wide range of biological functions. This superfamily includes TGF-betas themselves, the bone morphogenetic proteins (BMPs) and the activins. These ligands induce oligomerization of serine/threonine receptor kinases and phosphorylate the cytoplasmic signaling molecules of Smad protein family. CellSensor SBE-bla HEK 293T cell line (Life Technologies, Carlsbad, CA), responsive to TGF-beta was used to screen Tox21 10K compound library for identification of agonists/antagonists of the Smad signaling pathway. This cell line contains a beta-lactamase reporter gene under control of the Smad binding element (SBE) stably integrated into HEK 293T cells.
Tox21 Assay Protocol Summary: SBE-bla HEK 293T cells were dispensed at 4,000/well in 6 uL of assay medium into black wall/clear-bottom 1536-well plates using a Multidrop Combi (ThermoFisher Scientific, Waltham, MA) dispenser. After the assay plates were incubated at 37 C and 5% CO2 for an overnight, 23 nL of compounds dissolved in DMSO, positive controls or DMSO only was transferred to the assay plate by a Pintool station (Kalypsys, San Diego, CA). The assay plates were incubated at 37 C and 5% CO2 for 5 hr. One uL of LiveBLAzer B/G FRET substrate (Life Technologies) was added using a Flying Reagent Dispenser (Aurora Discovery, San Diego, CA) and the plates were incubated at room temperature for 2 hr. Fluorescence intensity (405 nm excitation, 460 nm and 530 nm emissions) was measured using an Envision plate reader (PerkinElmer, Shelton, CT).
% is scaled to controls: 0 for no effect and ±100 for the full control effect.

Row | Structure (SMILES) | outcome | activation
1 | CCOP(=S)(OCC)Oc1nc(Cl)n(C(C)C)n1 | inactive | 
2 | ClC(Cl)Br | inactive | 
3 | COc1cc(OC)nc(NC(=O)NS(=O)(=O)c2ncccc2OCC(F)(F)F)n1 | inactive | 
4 | Nc1n[nH]c(N)n1 | inactive | 
5 | Fc1ccc(C2(Cn3cncn3)OC2c2ccccc2Cl)cc1 (stereo not given) | inactive | 
6 | CC(C)COP(=O)(OCC(C)C)OCC(C)C | inactive | 
7 | CCOC(=O)NC(=S)Nc1ccccc1NC(=S)NC(=O)OCC | inactive | 
8 | CCC(=O)c1ccccc1 | inactive | 
9 | CC(C)NCC(O)c1ccc(N)c(C#N)c1 (stereo not given) | inactive | 
10 | c1coc(-c2nc3ccccc3[nH]2)c1 | inactive | 
11 | O=C(Cc1ccccc1)OCc1ccccc1 | inactive | 
12 | CCCSC(=O)Cl | inactive | 
13 | OCCSCSCCO | inactive | 
14 | CCOC(=O)C(c1c(O)c2ccccc2oc1=O)c1c(O)c2ccccc2oc1=O | inactive | 
15 | COP(N)(=S)Oc1ccccc1C(=O)OC(C)C (stereo not given) | inactive | 
16 | CC1(C)CON(Cc2ccccc2Cl)C1=O | inactive | 
17 | CC(=O)CC(c1ccc(Cl)cc1)c1c(O)c2ccccc2oc1=O (stereo not given) | inactive | 
18 | CCOP(=S)(OCC)Oc1ncn(-c2ccccc2)n1 | inactive | 
19 | COc1ncc(F)c2nc(S(=O)(=O)Nc3c(F)cccc3F)nn12 | inactive | 
20 | O=C1c2ccccc2C(=O)c2ccccc21 |  | -3.6% [at 15.8 µM]

Row | Structure (SMILES) | outcome | activation
21 | CCS(=O)(=O)CCSP(=O)(OC)OC | inactive | 
22 | COC(=O)c1ccccc1S(=O)(=O)NC(=O)Nc1nc(C)cc(C)n1 | inactive | 
23 | CCC(=O)C(CCN(C)C)(c1ccccc1)c1ccccc1 | inactive | 
24 | BrCCCCCCBr | inactive | 
25 | Nc1cnn(-c2ccccc2)c(=O)c1Cl | inactive | 
26 | OC(c1ccccc1)(c1ccccc1)C1CCNCC1 | inactive | 
27 | CC(=O)CCc1ccc2c(c1)OCO2 | inactive | 
28 | CN1C[C@@H](NS(=O)(=O)N(C)C)C[C@@H]2c3cccc4c3c(cn4C)C[C@H]21 | inactive | 
29 | CCCCOP(=O)(O)OCCCC | inactive | 
30 | O=C1OC(CCN2CCCCC2)OC1(c1ccccc1)c1ccccc1 (stereo not given) | inactive | 
31 | CCCCCCBr | inactive | 
32 | Cc1coc2c1CCC(C)C2 (stereo not given) | inactive | 
33 | Nc1cc(Cl)ccc1O | inactive | 
34 | CNNC | inactive | 
35 | O=C1OC(=O)C2C1C1(Cl)C(Cl)=C(Cl)C2(Cl)C1(Cl)Cl (stereo not given) | inactive | 
36 | O=P(O)(Oc1ccccc1)Oc1ccccc1 | inactive | 
37 | CCOC(=O)CP(=O)(OCC)OCC | inactive | 
38 | c1cc[c]([Hg][c]2ccccc2)cc1 | inactive | 
39 | COc1ccc2c(c1OC)CN1CCc3cc4c(cc3C1C2)OCO4 (stereo not given) | inactive | 
40 | O=CNC(N1CCN(C(NC=O)C(Cl)(Cl)Cl)CC1)C(Cl)(Cl)Cl (stereo not given) | inactive | 
